From PubChem BioAssay (NCATS)
Results filed as inconclusive are left out. The source made the active and inactive calls. The call rests on the fitted dose curve; in most records, active means well fitted curve in the direction sought with a large enough effect; inconclusive means small, poorly fitted or top-dose-only effect, or another doubt; inactive means no such curve, though single readings can be large; an effect the other way counts as inactive or inconclusive.

Key:
[1] = Quantitative High-Throughput drug screen in 47 multiple myeloma cell lines against the NCATS MIPE library collection: Delta47_JCRB cell viability assay (AID 1918925; further: nearly all actives have a fitted effect of over 45% in size)
Summary of the method: (§1)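 Approved and investigational drugs from MIPE 4.0 were added by pin tool to 500 cells per well. After 48 hours at 37C, ATP-based CellTiter-Glo luminescence indicated remaining viability.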

[2] = Quantitative High-Throughput drug screen in 47 multiple myeloma cell lines against the NCATS MIPE library collection: EJM_DSMZ cell viability assay (AID 1918926; further: nearly all actives have a fitted effect of over 30% in size)
Summary of the method: as §1

[3] = Quantitative High-Throughput drug screen in 47 multiple myeloma cell lines against the NCATS MIPE library collection: AMO1_DSMZ cell viability assay (AID 1918927; further: nearly all actives have a fitted effect of over 30% in size)
Summary of the method: as §1

[4] = Quantitative High-Throughput drug screen in 47 multiple myeloma cell lines against the NCATS MIPE library collection: ARP1_JJKsccF8 cell viability assay (AID 1918928; further: nearly all actives have a fitted effect of over 40% in size)
Summary of the method: (§2)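 Luminescence from CellTiter-Glo, taken after 5 min at room temperature, reports cellular ATP as viability. Cells (500 per well) had been treated 48 h at 37 °C with MIPE 4.0 compounds, scaled between DMSO and medium-only controls.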

[5] = Quantitative High-Throughput drug screen in 47 multiple myeloma cell lines against the NCATS MIPE library collection: Karpas620_DSMZ cell viability assay (AID 1918959); further: nearly all actives have a fitted effect of over 30% in size
Summary of the method: (§3)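 Myeloma cell lines, 500 cells per well, exposed to MIPE 4.0 library compounds for 48 h at 37C, 5% CO2. Viability from ATP by CellTiter-Glo luminescence; normalised to DMSO (100%) and media-only (0%) wells.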

[6] = Quantitative High-Throughput drug screen in 47 multiple myeloma cell lines against the NCATS MIPE library collection: KHM11_PLB cell viability assay (AID 1918962); further: nearly all actives have a fitted effect of over 35% in size
Summary of the method: as §3

[7] = Quantitative High-Throughput drug screen in 47 multiple myeloma cell lines against the NCATS MIPE library collection: JIM3_ECACC cell viability assay (AID 1918963; further: nearly all actives have a fitted effect of over 35% in size)
Summary of the method: as §3

[8] = Quantitative High-Throughput drug screen in 47 multiple myeloma cell lines against the NCATS MIPE library collection: JIM1_ECACC cell viability assay (AID 1918964)
Summary of the method: as §1

[9] = Quantitative High-Throughput drug screen in 47 multiple myeloma cell lines against the NCATS MIPE library collection: INA6_PLB cell viability assay (AID 1918965; further: nearly all actives have a fitted effect of over 55% in size)
Summary of the method: as §3

[10] = Quantitative High-Throughput drug screen in 47 multiple myeloma cell lines against the NCATS MIPE library collection: H1112_PLB cell viability assay (AID 1918967; further: nearly all actives have a fitted effect of over 30% in size)
Summary of the method: as §1

[11] = Quantitative High-Throughput drug screen in 47 multiple myeloma cell lines against the NCATS MIPE library collection: Karpas25_ECACC cell viability assay (AID 1918968; further: nearly all actives have a fitted effect of over 35% in size)
Summary of the method: as §1

[12] = Quantitative High-Throughput drug screen in 47 multiple myeloma cell lines against the NCATS MIPE library collection: KMS27_JCRB cell viability assay (AID 1918970); details: KMS27 myeloma cells, CellTiter-Glo ATP viability, 48 h; viability (% of DMSO): at 45.8 µM (top of the series); further: nearly all actives have a fitted effect of over 30% in size
Summary of the method: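 Luminescent ATP read-out (CellTiter-Glo, 5 min at room temperature) after 48 h compound exposure of 500 KMS27_JCRB cells per well; DMSO wells define full viability and media-only wells zero.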

[13] = Quantitative High-Throughput drug screen in 47 multiple myeloma cell lines against the NCATS MIPE library collection: KMS12PE_JCRB cell viability assay (AID 1918972); further: nearly all actives have a fitted effect of over 30% in size
Summary of the method: as §3

[14] = Quantitative High-Throughput drug screen in 47 multiple myeloma cell lines against the NCATS MIPE library collection: ARD_JJKsccE7 cell viability assay (AID 1918929)
Summary of the method: as §1

[15] = Quantitative High-Throughput drug screen in 47 multiple myeloma cell lines against the NCATS MIPE library collection: KMM1_JCRB cell viability assay (AID 1918960); further: nearly all actives have a fitted effect of over 30% in size
Summary of the method: as §2

[16] = Quantitative High-Throughput drug screen in 47 multiple myeloma cell lines against the NCATS MIPE library collection: Karpas417_ECACC cell viability assay (AID 1918961); details: Karpas417 myeloma viability, CellTiter-Glo ATP luminescence, 48 h; viability (% of DMSO): at 45.8 µM (top of the series)
Summary of the method: as §3

[17] = Quantitative High-Throughput drug screen in 47 multiple myeloma cell lines against the NCATS MIPE library collection: JJN3_DSMZ cell viability assay (AID 1918966; further: nearly all actives have a fitted effect of over 50% in size)
Summary of the method: as §1

[18] = Quantitative High-Throughput drug screen in 47 multiple myeloma cell lines against the NCATS MIPE library collection: KMS12BM_JCRB cell viability assay (AID 1918971); further: nearly all actives have a fitted effect of over 35% in size
Summary of the method: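 Relative luminescence from CellTiter-Glo served as the viability signal, referenced to DMSO-treated (100%) and cell-free medium (0%) controls. Treatment lasted 48 hours at 37C with 500 cells per well.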

[19] = Quantitative High-Throughput drug screen in 47 multiple myeloma cell lines against the NCATS MIPE library collection: KMS20_JCRB cell viability assay (AID 1918973); further: nearly all actives have a fitted effect of over 45% in size
Summary of the method: as §1

[20] = Quantitative High-Throughput drug screen in 47 multiple myeloma cell lines against the NCATS MIPE library collection: FR4_PLB cell viability assay (AID 1918924; further: nearly all actives have a fitted effect of over 35% in size)
Summary of the method: as §3

Measured: Potency
Potency means the concentration at half of the fitted maximal effect.

NC(=O)c1noc([C@H](CCCC2CCCCC2)CC(=O)NO)n1
active: [1] 9.35 µM | [2] 14.8 µM | [3] 4.18 µM | [4] 14.8 µM | [5] 7.43 µM | [6] 20.9 µM | [7] 23.5 µM | [8] 5.9 µM | [9] 14.8 µM | [10] 16.6 µM | [11] 14.8 µM | [12] 7.43 µM | [13] 5.26 µM

Cc1ccc2c(c1)c1c(n2CCc2ccc(C)nc2)CCN(C)C1
inactive: [1] | [2] | [3] | [14] | [5] | [15] | [16] | [7] | [8] | [10] | [12]

CCOC(=O)[C@H](CCc1ccccc1)N[C@@H](C)C(=O)N1CCCC1C(=O)O (some centres not stated)
inactive: [1] | [2] | [3] | [4] | [14] | [5] | [15] | [6] | [17] | [11] | [18] | [13] | [19]

CC(C)c1c(C(=O)Nc2ccccc2)c(-c2ccccc2)c(-c2ccc(F)cc2)n1CC[C@H](O)C[C@@H](O)CC(=O)O
active: [20] 14.8 µM | [6] 18.7 µM | [7] 14.8 µM | [9] 8.33 µM | [11] 11.8 µM | [12] 4.69 µM | [18] 13.2 µM | [13] 6.62 µM
inactive: [3] | [5]

Fc1ccc(CNc2ncnc3ccc(F)cc23)cc1
active: [1] 7.43 µM | [2] 6.62 µM | [3] 7.43 µM | [4] 6.62 µM | [14] 4.69 µM | [5] 5.9 µM | [15] 4.18 µM | [6] 8.33 µM | [7] 11.8 µM | [9] 8.33 µM | [10] 13.2 µM | [11] 3.72 µM | [18] 3.72 µM | [13] 4.69 µM

Cc1cccc(Nc2nc(N[C@@H]3CCCC[C@H]3N)ncc2C(N)=O)c1
active: [1] 0.187 µM | [2] 20.9 µM | [3] 20.9 µM | [4] 16.6 µM | [5] 26.4 µM | [15] 16.6 µM | [16] 3.72 µM | [6] 4.18 µM | [7] 16.6 µM | [8] 5.9 µM | [9] 1.48 µM | [17] 16.6 µM | [11] 10.5 µM | [12] 23.5 µM | [18] 14.8 µM | [13] 16.6 µM | [19] 4.69 µM

NS(=O)(=O)c1ccc(Nc2nc(OCC3CCCCC3)c3[nH]cnc3n2)cc1
active: [1] 16.6 µM | [2] 23.5 µM | [3] 18.7 µM | [14] 16.6 µM | [15] 18.7 µM | [16] 14.8 µM | [6] 26.4 µM | [7] 20.9 µM | [8] 20.9 µM | [9] 3.32 µM | [11] 13.2 µM | [18] 26.4 µM | [13] 20.9 µM | [19] 20.9 µM

OC[C@H]1O[C@@H](O[C@H]2[C@@H](O)[C@@](O)(CO)O[C@@H]2CO)[C@H](O)[C@@H](O)[C@@H]1O
inactive: [1] | [2] | [3] | [4] | [14] | [5] | [15] | [16] | [7] | [8] | [9] | [10] | [11] | [12] | [18] | [13]

Cc1nc(NC(=O)N2CCC[C@@H]2C(N)=O)sc1-c1csc(C(C)(C)C)n1
active: [1] 3.32 µM | [2] 8.33 µM | [3] 5.26 µM | [4] 6.62 µM | [14] 0.372 µM | [5] 14.8 µM | [15] 1.05 µM | [16] 1.05 µM | [6] 3.72 µM | [7] 5.9 µM | [8] 1.32 µM | [9] 16.6 µM | [17] 6.62 µM | [11] 5.9 µM | [12] 2.35 µM | [13] 4.69 µM

C[C@]12CC[C@@H]3c4ccc(O)cc4CC[C@H]3[C@H]1[C@@H](O)[C@@H](O)[C@H]2O
inactive: [20] | [5] | [15] | [7] | [10] | [12]
active: [11] 26.4 µM

O=C(O)Cc1cccc(OCCCN(Cc2cccc(C(F)(F)F)c2Cl)CC(c2ccccc2)c2ccccc2)c1
active: [17] 5.26 µM | [18] 3.32 µM
inactive: [20] | [3] | [14] | [5] | [15] | [13]

CC(C)(F)C[C@H](N[C@@H](c1ccc(-c2ccc(S(C)(=O)=O)cc2)cc1)C(F)(F)F)C(=O)NC1(C#N)CC1
inactive: [1] | [2] | [3] | [4] | [14] | [5] | [10] | [11] | [12]
active: [7] 0.0833 µM

CC1(C)CC(=O)c2c(C(F)(F)F)nn(-c3ccc(C(N)=O)c(NC4CCC(O)CC4)c3)c2C1 (configuration not stated)
active: [20] 0.059 µM | [4] 0.132 µM | [7] 0.105 µM | [17] 0.0662 µM | [19] 0.0935 µM
inactive: [15] | [12] | [13]
